Data taken from PubChem BioAssay (NCATS).
Results filed as inconclusive are left out. Entries that show only a call come without a potency. Activity calls are given as the source filed them. Calls come from the whole dose curve; as a rule, active = well fitted curve in the direction sought with a large enough effect; inconclusive = small, poorly fitted or top-dose-only effect, or another doubt; inactive = no such curve, though single readings can be large; an effect the other way counts as inactive or inconclusive.

Columns and labels:
[1] = HPAF-II 24hr Apoptosis Induction qHTS against the NCATS CANVASS Library (AID 1347356)
In short: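 Using an 11-point qHTS format, HPAF-II cells in DMEM/10% FBS received compounds for 24 h; doxorubicin titration as control. Caspase-3/7 activity quantified by DEVD-luciferase luminescence.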

[2] = HEK293 24hr Apoptosis Induction qHTS against the NCATS CANVASS Library (AID 1347359)
In short: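 Caspase-3/7 activation measured as luminescence from the DEVD-based Caspase-Glo reagent, 15 min at room temperature, following 24-hour compound treatment of HEK293 cells.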

[3] = HPAF-II 18hr Apoptosis Induction qHTS against the NCATS CANVASS Library (AID 1347360)
In short: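 HPAF-II cells at 500/well were exposed for 18 h at 37 C to an 11-point compound series. Caspase-3/7 activity was read by Caspase-Glo luminescence after 15 min at RT.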

[4] = test system: NAD(P)H diaphorase (Clostridium kluyveri); test: Diaphorse counterscreen qHTS: Assay Interference Panel against the NCATS CANVASS Library (AID 1347362)
In short: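 Counterscreen for coupling-enzyme interference: resorufin fluorescence from resazurin/NADH turnover, read after 5 min at room temperature. Compounds were tested over an 11-point series after 15 min dark preincubation with diaphorase in PBS-Tween.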

[5] = qHTS for ATAD5 Agonist screened against the NCATS CANVASS Library (AID 1347367);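 note: luciferase reporter driven by ATAD5 which rises upon DNA damage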
In short: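 Luciferase reporter under ATAD5 control, stably integrated in HEK293T cells (2000/well). Compounds (11 points) incubated 16 h at 37C; viability read first by CellTiter-Fluor, then luminescence reporting ATAD5 activation. MMS positive control.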

[6] = qHTS for ATAD5 Antagonist screened against the NCATS CANVASS Library (AID 1347370);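 note: HEK293T cells carrying an ATAD5 luciferase reporter co-treated with 10 µM 5-fluorouridine; series mostly up to about 46 µM; nearly all actives have a fitted effect of over 65% in size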
In short: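 HEK293T-ATAD5 luc reporter, 2000 cells/well; 5hr attach; cpd + 10 uM 5-FUrd; 16hr 37C, 5% CO2. Readouts: CellTiter-Fluor fluorescence (1hr), then Amplite luciferase luminescence (30min RT).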

[7] = J3T Cancer Cell Toxicity qHTS against the NCATS CANVASS Library (AID 1347371)
In short: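 ATP-based cytotoxicity in canine J3T cells: 72 hr exposure at 37C, 11-point titration, CellTiterGlo luminescent detection.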

[8] = molecular target: Nuclear receptor subfamily 1 group I member 3 (Homo sapiens) (UniProt Q14994); test: qHTS for Constitutive Androstane Receptor (CAR) Antagonist screened against the NCATS CANVASS Library (AID 1347372); note: potency is the fitted concentration of half-maximal effect
Nuclear receptor subfamily 1 group I member 3 (Homo sapiens), sequence (Q14994 whole entry, looked up): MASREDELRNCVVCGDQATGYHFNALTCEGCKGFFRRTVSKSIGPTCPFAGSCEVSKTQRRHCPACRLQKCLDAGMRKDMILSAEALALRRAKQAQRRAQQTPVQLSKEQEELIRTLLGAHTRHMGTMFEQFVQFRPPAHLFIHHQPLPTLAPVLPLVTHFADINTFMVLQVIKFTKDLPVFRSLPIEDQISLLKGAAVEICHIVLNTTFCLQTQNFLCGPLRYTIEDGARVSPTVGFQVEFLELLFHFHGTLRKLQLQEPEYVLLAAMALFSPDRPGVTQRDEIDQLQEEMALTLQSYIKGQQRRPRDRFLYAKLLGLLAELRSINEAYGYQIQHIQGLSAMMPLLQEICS
In short: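 Antagonist mode: compound added alongside 50 nM CITCO to HepG2-hCAR-CYP2B6 reporter cells, 24hr at 37C. Viability by CellTiter-Fluor fluorescence, then CAR-driven luciferase by ONE-Glo luminescence.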

[9] = qHTS for Hypoxia signaling pathway (HIF-1) agonists against the NCATS CANVASS Library (AID 1347375)
In short: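 An HRE-beta-lactamase ME-180 line is exposed for 17 h to an 11-point compound series, then read by CCF4-AM FRET. Cytotoxicity is measured in parallel in the same wells with CellTiter-Glo, and autofluorescence is checked separately.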

[10] = 10-beta competent E. coli microbial cell viability qHTS against the NCATS CANVASS Library (AID 1347376); note: series mostly up to about 46 µM
In short: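 Overnight 37C exposure of 10-beta E. coli (0.2 OD) to an 11-point concentration series; ATP-based luminescence after 20 min room-temperature reagent incubation; daunomycin as control.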

[11] = qHTS for H2AX Agonists against the NCATS CANVASS Library (AID 1347378)
In short: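 CHO-K1 cells (1000/well, overnight at 37C) exposed to compounds at several concentrations for 3 hr at 37C, 0.76% DMSO final. Lysates read by TR-FRET (phospho-H2AX S139 Eu-cryptate antibody / H2AX-d2 antibody) after 24 hr at room temperature; 665/615 nm ratio.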

[12] = Inflammasome Signaling qHTS Counterscreen: IL-1-beta AlphaLISA counterscreen against the NCATS CANVASS Library (AID 1347381);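 note: cell-free check with purified IL-1β in medium and no THP-1 cells; series mostly up to about 57 µM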
In short: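 Here, no cellular stimulation occurs; compounds in an 11-point series meet 4 pg purified IL-1-beta directly. Bead-based AlphaLISA detection follows (1 h acceptor/antibody, then 30 min donor, dark, room temperature), with excitation at 680 nm.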

[13] = Cytotoxicity qHTS for assessment of Hepg2 cells membrane integrity screened against the NCATS CANVASS Library (AID 1347387)
In short: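 Membrane damage in HepG2 monolayers was estimated from released LDH, measured with CytoTox-ONE (ex 560/em 590 nm), after 5 hr treatment across 0.59 nM - 46 uM final.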

[14] = qHTS for Activators of p53 Stress Response Pathway screened against the NCATS CANVASS Library (AID 1347388); note: potency is the fitted concentration of half-maximal effect
In short: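 Beta-lactamase reporter driven by p53 response elements in HCT-116 cells, read as the 460 nm/530 nm emission ratio after CCF4 loading, following 16 h of exposure to an 11-point series. Cell viability was measured in the same wells by CellTiter-Glo luminescence.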

[15] = qHTS assay for small molecule disruptors of mitochondrial membrane potential screened against the NCATS CANVASS Library (AID 1347389); note: series mostly up to about 46 µM; nearly all actives have a fitted effect of over 60% in size
In short: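 Cells (HepG2) seeded the day before received compound or DMSO for 1 hr, then Mito-MPS dye for 30 min at 37C; emission at 590 nm over 535 nm gave the polarization signal.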

[16] = Secretion counterscreen for inhibitors of the SERCaMP assay screened against the NCATS CANVASS Library (AID 1347390);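 note: light from luciferase secreted into medium read as a measure of general secretion; series mostly up to about 77 µM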
In short: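 SH-SY5Y cells with constitutively secreted GLuc reporter, 1000 cells/well, treated 20 h at 37C with compounds at 0.001 - 77 uM final; secreted luciferase read as luminescence after coelenterazine; Brefeldin A as positive control.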

[17] = qHTS for activators of dead-cell proteases activity screened against the NCATS CANVASS Library (AID 1347392);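 note: luminescence from protease leaking out of membrane-damaged cells cleaving impermeant substrate; rising signal means more cytotoxicity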
In short: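 Luminescent dead-cell protease readout (AAF-aminoluciferin, 15 min, room temperature) after 5 h compound treatment of HepG2 cells (2000/well, pre-attached 18 h). Eleven concentrations.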

[18] = G06 Cancer Cell Toxicity qHTS against the NCATS CANVASS Library (AID 1347368); note: nearly all actives have a fitted effect of over 60% in size; note: potency is the fitted concentration of half-maximal effect
In short: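 Quantitative HTS in G06 cells (dog glioma): 72 hr treatment, 11 concentrations, then ATP-based luminescent viability readout; bortezomib 0.1 nM–4.6 uM final as reference.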

[19] = molecular target: Nuclear receptor subfamily 1 group I member 3 (Homo sapiens) (UniProt Q14994); test: qHTS for Constitutive Androstane Receptor (CAR) Agonist screened against the NCATS CANVASS Library (AID 1347373);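 note: every well also contained 1.5 µM PK11195 alongside the test compound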; note: potency is the fitted concentration of half-maximal effect
In short: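 In an 11-point concentration series, compounds were incubated 24hr with HepG2 cells carrying hCAR and a CYP2B6-2.2kb reporter, with PK11195 at 1.5uM final. A CellTiter-Fluor viability read preceded the ONE-Glo luminescence read.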

[20] = Vero-766 cells viability qHTS against the NCATS CANVASS Library: Counterscreen for Zika virus inhibition assay (AID 1347394); note: nearly all actives have a fitted effect of over 60% in size; note: potency is the fitted concentration of half-maximal effect
In short: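 Vero 766 cells (1000/well), without Zika virus, were exposed to compounds for 72 h at 37C. Viability was measured by CellTiter Glo luminescence. Media-only wells served as 100% inhibition.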

SMILES	outcome [1]	Potency [2]	Potency [3]	Potency [4]	Potency [5]	Potency [6]	Potency [7]	Potency [8]	outcome [9]	outcome [10]	Potency [11]	outcome [12]	outcome [13]	Potency [14]	Potency [15]	Potency [16]	Potency [17]	Potency [18]	Potency [19]	Potency [20]
C[C@H]1CCC2(OC1)O[C@H]1C[C@H]3[C@@H]4CC(=O)[C@]5(O)C[C@H](O)CC[C@@]5(C)[C@H]4CC[C@@]3(C)[C@H]1[C@H]2C (stereo partly drawn)	inactive	inactive	inactive	inactive	inactive	inactive	inactive	inactive	inactive	inactive	inactive	inactive	inactive	23.4 µM (active)	inactive	inactive	inactive			
O=C1CCC(=O)N(O)CCCCCNC(=O)CCC(=O)N(O)CCCCCNC(=O)CCC(=O)N(O)CCCCCN1	inactive	inactive	inactive	inactive	inactive	inactive	inactive	inactive		inactive	inactive	inactive	inactive	inactive	inactive	inactive	inactive	8.33 µM (active)	inactive	
C[C@H](CCC(O)C(C)(O)CO)[C@@]1(O)CC[C@@]2(C)C3=C(CC[C@@]21C)[C@@]1(C)CCC(OC(=O)CCC(=O)O)C(C)(C)[C@@H]1CC3 (stereo partly drawn)	inactive	inactive	inactive	inactive	inactive	inactive	inactive	inactive	inactive	inactive		inactive	inactive	inactive		inactive	inactive	inactive	inactive	29.5 µM (active)
C=C[C@]1(C)CC[C@@H]([C@H](C)C(=O)/C=C/C(C)(C)O)O1	inactive	inactive	inactive	inactive	inactive			inactive	inactive	inactive	inactive	inactive	inactive	inactive	inactive	inactive	inactive			inactive
CC1=C[C@H]2[C@H]3C(=O)C(c4ccc(O)cc4)=C[C@@]3(c3ccc(O)cc3)[C@@H]1C(=O)[C@]2(C)O	inactive	inactive	inactive	inactive	inactive	inactive		0.933 µM (active)	inactive	inactive	inactive	inactive	inactive	0.331 µM (active)	inactive		inactive	0.235 µM (active)	inactive	
COc1cc2oc3ccccc3c(=O)c2cc1OC	inactive	inactive	inactive	inactive	inactive	inactive	inactive	inactive	inactive	inactive	inactive	inactive	inactive		inactive	inactive	inactive		38.2 µM (active)	
